# Data from PubChem BioAssay (Tox21).
# A number with no mark means an inactive call. Results filed as inconclusive are left out. Entries that show only a call come without a potency. Active and inactive are the calls of the source. Calls come from the whole dose curve; as a rule, active = well fitted curve in the direction sought with a large enough effect in the repeat runs; inconclusive = weak or mixed curves; inactive = no such curve, though single readings can be large; an effect the other way counts as inactive or inconclusive.
# Assays:
# [1] = qHTS RealTime-Glo MT Cell Viability Assay in HEK293 cells - 40 hour (AID 1224874); details: RealTime-Glo luminescence; max response: active compounds read low; note: nearly all actives have a fitted effect of over 50% in size; note: potency is the fitted concentration of half-maximal effect
# Procedure, shortened: (§1)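 Viable HEK293 cells reduce a cell-permeant prosubstrate; the product diffuses out and is consumed by NanoLuc in the medium to give light. Compounds went in after a 5 h incubation and plates were read over the treatment course.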
# [2] = A CellTox Green Cytotoxicity Assay to monitor cytotoxicity in HEK293 cells - 24 hour (AID 1224875); note: nearly all actives have a fitted effect of over 45% in size; note: potency is the fitted concentration of half-maximal effect; for activity change: series mostly up to about 77 µM
# Procedure, shortened: (§2)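 Fluorescence intensity, read at 0, 8, 16, 24, 32 and 40 h of compound treatment, reflected dye binding to DNA of dead HEK293 cells; compounds (23 nL, DMSO) were added 5 h after plating cells with reagent.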
# [3] = A CellTox Green Cytotoxicity Assay to monitor cytotoxicity in HepG2 cells - 16 hour (AID 1224876); note: nearly all actives have a fitted effect of over 45% in size; note: potency is the fitted concentration of half-maximal effect
# Procedure, shortened: (§3)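 Using 1536-well format, dye-containing HepG2 suspension was seeded, allowed 5 h at 37 C/5% CO2, dosed by pintool with compounds, positive and negative controls, and imaged for fluorescence across 40 h.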
# [4] = qHTS RealTime-Glo MT Cell Viability Assay in HepG2 cells - 32 hour (AID 1224877); note: nearly all actives have a fitted effect of over 55% in size; note: potency is the fitted concentration of half-maximal effect
# Procedure, shortened: (§4)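 HepG2 cells were seeded at 600 cells/well together with NanoLuc luciferase and a cell-permeant prosubstrate, preincubated 5 h at 37 C/5% CO2, then pin-dosed with compounds in DMSO. Nonlytic luminescence from viable cells was read at each time point.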
# [5] = A CellTox Green Cytotoxicity Assay to monitor cytotoxicity in HepG2 cells - 24 hour (AID 1224878); note: nearly all actives have a fitted effect of over 45% in size; note: potency is the fitted concentration of half-maximal effect
# Procedure, shortened: as §3
# [6] = A CellTox Green Cytotoxicity Assay to monitor cytotoxicity in HepG2 cells - 40 hour (AID 1224879); note: nearly all actives have a fitted effect of over 40% in size; note: potency is the fitted concentration of half-maximal effect
# Procedure, shortened: as §3
# [7] = qHTS RealTime-Glo MT Cell Viability Assay in HEK293 cells - 0 hour (AID 1224880); note: nearly all actives have a fitted effect of over 45% in size; note: potency is the fitted concentration of half-maximal effect; for activity change, negative = cytotoxicity: top concentration of the series differs between compounds
# Procedure, shortened: as §1
# [8] = A CellTox Green Cytotoxicity Assay to monitor cytotoxicity in HEK293 cells - 32 hour (AID 1224881); note: nearly all actives have a fitted effect of over 40% in size; note: potency is the fitted concentration of half-maximal effect
# Procedure, shortened: as §2
# [9] = A CellTox Green Cytotoxicity Assay to monitor cytotoxicity in HepG2 cells - 0 hour (AID 1224882); note: nearly all actives have a fitted effect of over 35% in size
# Procedure, shortened: as §3
# [10] = A CellTox Green Cytotoxicity Assay to monitor cytotoxicity in HepG2 cells - 32 hour (AID 1224883); note: nearly all actives have a fitted effect of over 50% in size; note: potency is the fitted concentration of half-maximal effect
# Procedure, shortened: as §3
# [11] = A CellTox Green Cytotoxicity Assay to monitor cytotoxicity in HEK293 cells - 8 hour (AID 1224884); note: nearly all actives have a fitted effect of over 35% in size; note: potency is the fitted concentration of half-maximal effect
# Procedure, shortened: as §2
# [12] = qHTS RealTime-Glo MT Cell Viability Assay in HepG2 cells - 16 hour (AID 1224885); note: nearly all actives have a fitted effect of over 50% in size; note: potency is the fitted concentration of half-maximal effect
# Procedure, shortened: as §4
# [13] = qHTS RealTime-Glo MT Cell Viability Assay in HEK293 cells - 24 hour (AID 1224886); note: nearly all actives have a fitted effect of over 50% in size; note: potency is the fitted concentration of half-maximal effect; for activity change, negative = cytotoxicity: top concentration of the series differs between compounds
# Procedure, shortened: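 HEK293 cells were seeded at 600 cells/well together with NanoLuc luciferase and cell-permeant prosubstrate, preincubated 5 h at 37 C/5% CO2, then given compound in DMSO by pintool. Luminescence from viable-cell prosubstrate reduction was read repeatedly over 40 h.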
# [14] = qHTS RealTime-Glo MT Cell Viability Assay in HEK293 cells - 8 hour (AID 1224887); note: nearly all actives have a fitted effect of over 50% in size; note: potency is the fitted concentration of half-maximal effect; for activity change, negative = cytotoxicity: top concentration of the series differs between compounds
# Procedure, shortened: as §1
# [15] = A CellTox Green Cytotoxicity Assay to monitor cytotoxicity in HEK293 cells - 16 hour (AID 1224888); note: nearly all actives have a fitted effect of over 35% in size; note: potency is the fitted concentration of half-maximal effect
# Procedure, shortened: as §2
# [16] = qHTS RealTime-Glo MT Cell Viability Assay in HepG2 cells - 0 hour (AID 1224889); note: nearly all actives have a fitted effect of over 50% in size
# Procedure, shortened: as §4
# [17] = A CellTox Green Cytotoxicity Assay to monitor cytotoxicity in HepG2 cells - 8 hour (AID 1224890); note: nearly all actives have a fitted effect of over 45% in size; note: potency is the fitted concentration of half-maximal effect
# Procedure, shortened: as §3
# [18] = qHTS assay to identify small molecule antagonists of the estrogen receptor alpha (ER-alpha) signaling pathway using the BG1 cell line in the presence of 0.1 nM 17-beta-estradiol - cell viability counter screen (AID 1259241); note: nearly all actives have a fitted effect of over 40% in size; note: potency is the fitted concentration of half-maximal effect
# Procedure, shortened: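 VM7Luc4E2 cells (endogenous full-length ER-alpha, 4xERE-luciferase), cultured 5 days in charcoal-stripped serum, exposed to compounds with 0.1 nM 17beta-estradiol (final) for 22 hr at 37C. Viability read in same wells as live-cell protease fluorescence after 30 min.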
# [19] = qHTS assay to identify small molecule antagonists of the androgen receptor (AR) signaling pathway using the MDA cell line in the presence of 0.5 nM R1881 - cell viability counter screen (AID 1259242); note: nearly all actives have a fitted effect of over 45% in size; note: potency is the fitted concentration of half-maximal effect
# Procedure, shortened: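 Viability of MDA-kb2 cells was multiplexed with the luciferase AR readout; after 16 hr with compounds and R1881 at 0.5 nM final, CellTiter-Fluor fluorescence was recorded.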
# [20] = molecular target: Androgen receptor (Homo sapiens) (UniProt P10275); assay: qHTS assay to identify small molecule antagonists of the androgen receptor (AR) signaling pathway using the MDA cell line in the presence of 0.5 nM R1881 (AID 1259243); note: nearly all actives have a fitted effect of over 50% in size; note: potency is the fitted concentration of half-maximal effect
# Chain of Androgen receptor (Homo sapiens) (P10275 whole entry, looked up): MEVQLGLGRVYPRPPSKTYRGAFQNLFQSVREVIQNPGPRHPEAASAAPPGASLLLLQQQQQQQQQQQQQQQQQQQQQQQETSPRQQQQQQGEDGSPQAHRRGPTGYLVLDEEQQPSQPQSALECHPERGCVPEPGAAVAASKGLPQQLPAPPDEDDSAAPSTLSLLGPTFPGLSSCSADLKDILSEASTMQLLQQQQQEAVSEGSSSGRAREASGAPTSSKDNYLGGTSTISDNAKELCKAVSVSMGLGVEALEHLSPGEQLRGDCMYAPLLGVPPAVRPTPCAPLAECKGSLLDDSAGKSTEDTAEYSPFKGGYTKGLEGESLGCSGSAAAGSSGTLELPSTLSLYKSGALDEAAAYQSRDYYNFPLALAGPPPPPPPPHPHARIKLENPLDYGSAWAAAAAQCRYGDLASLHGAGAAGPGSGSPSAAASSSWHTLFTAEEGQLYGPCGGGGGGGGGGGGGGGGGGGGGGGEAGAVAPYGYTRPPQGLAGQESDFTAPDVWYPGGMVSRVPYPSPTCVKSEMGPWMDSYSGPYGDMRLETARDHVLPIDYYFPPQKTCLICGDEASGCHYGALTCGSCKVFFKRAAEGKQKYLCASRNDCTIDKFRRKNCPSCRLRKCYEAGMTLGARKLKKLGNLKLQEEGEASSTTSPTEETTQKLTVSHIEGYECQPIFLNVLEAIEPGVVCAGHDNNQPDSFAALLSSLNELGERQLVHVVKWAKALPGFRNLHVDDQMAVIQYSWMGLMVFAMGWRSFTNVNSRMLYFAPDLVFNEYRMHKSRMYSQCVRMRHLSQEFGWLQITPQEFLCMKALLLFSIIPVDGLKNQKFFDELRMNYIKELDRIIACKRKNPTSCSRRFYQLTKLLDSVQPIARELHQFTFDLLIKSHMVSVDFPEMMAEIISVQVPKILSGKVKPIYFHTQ
# Procedure, shortened: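 Reporter cells cultured without CO2 receive test chemicals, then 0.5 nM R1881 final; after 16 hr at 37C, ONE-Glo is added and light output recorded.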
compound,measurement,setting,value
CC1(C)[C@H](C(=O)OCc2cccc(Oc3ccccc3)c2)[C@@H]1C=C(Cl)Cl,max response,[1],4.05%
same,Potency,[2],inactive
same,Potency,[3],inactive
same,Potency,[4],inactive
same,Potency,[5],inactive
same,Potency,[6],inactive
same,Potency,[7],inactive
same,Potency,[8],inactive
same,Potency,[9],inactive
same,Potency,[10],inactive
same,Potency,[11],inactive
same,Potency,[12],inactive
same,Potency,[13],inactive
same,Potency,[14],inactive
same,Potency,[15],inactive
same,Potency,[16],inactive
same,Potency,[17],inactive
same,Potency,[18],inactive
same,Potency,[19],inactive
same,Potency,[20],inactive
ClC(c1ccccc1)(c1ccccc1)c1ccccc1,max response,[1],-24.6%
same,Potency,[2],inactive
same,Potency,[3],inactive
same,Potency,[4],inactive
same,Potency,[5],inactive
same,Potency,[6],inactive
same,Potency,[7],inactive
same,Potency,[8],inactive
same,Potency,[9],inactive
same,Potency,[10],inactive
same,Potency,[11],inactive
same,Potency,[12],inactive
same,Potency,[13],inactive
same,Potency,[14],inactive
same,Potency,[15],inactive
same,Potency,[16],inactive
same,Potency,[18],inactive
same,Potency,[19],inactive
SC1CCCCC1,max response,[1],6.15%
same,Potency,[2],inactive
same,Potency,[3],inactive
same,Potency,[4],inactive
same,Potency,[5],inactive
same,Potency,[6],inactive
same,Potency,[7],inactive
same,Potency,[8],inactive
same,Potency,[9],inactive
same,Potency,[10],inactive
same,Potency,[11],inactive
same,Potency,[12],inactive
same,Potency,[13],inactive
same,Potency,[14],inactive
same,Potency,[15],inactive
same,Potency,[16],inactive
same,Potency,[18],inactive
same,Potency,[19],inactive
Cc1ccc(C=O)cc1,max response,[1],7.49%
same,Potency,[2],inactive
same,Potency,[3],inactive
same,Potency,[4],inactive
same,Potency,[5],inactive
same,Potency,[6],inactive
same,Potency,[7],inactive
same,Potency,[8],inactive
same,Potency,[9],inactive
same,Potency,[10],inactive
same,Potency,[11],inactive
same,Potency,[12],inactive
same,Potency,[13],inactive
same,Potency,[14],inactive
same,Potency,[15],inactive
same,Potency,[16],inactive
same,Potency,[17],inactive
same,Potency,[18],inactive
same,Potency,[19],inactive
Oc1ccc(C2(c3ccc(O)c(C4CCCCC4)c3)CCCCC2)cc1C1CCCCC1,Potency,[1],24.5 µM (active)
same,Potency,[2],inactive
same,Potency,[3],34.7 µM (active)
same,Potency,[4],34.7 µM (active)
same,Potency,[5],34.7 µM (active)
same,Potency,[6],24.5 µM (active)
same,Potency,[7],49 µM (active)
same,Potency,[8],inactive
same,Potency,[9],inactive
same,Potency,[10],34.7 µM (active)
same,Potency,[11],inactive
same,Potency,[12],38.9 µM (active)
same,Potency,[13],38.9 µM (active)
same,Potency,[14],43.6 µM (active)
same,Potency,[15],inactive
same,Potency,[16],inactive
same,Potency,[19],43.3 µM (active)
COc1cc(OC)nc(NC(=O)NS(=O)(=O)Nc2ccccc2C(=O)N(C)C)n1,max response,[1],6.33%
same,Potency,[2],inactive
same,Potency,[3],inactive
same,Potency,[4],inactive
same,Potency,[5],inactive
same,Potency,[6],inactive
same,Potency,[7],inactive
same,Potency,[8],inactive
same,Potency,[9],inactive
same,Potency,[10],inactive
same,Potency,[11],inactive
same,Potency,[12],inactive
same,Potency,[13],inactive
same,Potency,[14],inactive
same,Potency,[15],inactive
same,Potency,[16],inactive
same,Potency,[18],inactive
same,Potency,[19],inactive
C=C[Si](C)(C)Cl,max response,[1],-5.42%
same,activity change,[2],"-5.65% [at 6.97 µM, active compounds read high]"
same,cytotoxicity increase,[3],-13.5% [at 6.97 µM]
same,"activity change, negative = cytotoxic",[4],9.18% [at 6.97 µM]
same,cytotoxicity,[5],-14.5% [at 6.97 µM]
same,cytotoxicity increase,[6],-18.2% [at 6.97 µM]
same,"activity change, negative = cytotoxicity",[7],-5.88% [at 6.97 µM]
same,cytotoxicity increase,[8],-7.47% [at 6.97 µM]
same,cytotoxicity,[9],-6.72% [at 6.97 µM]
same,cytotoxicity increase,[10],-16.4% [at 6.97 µM]
same,cytotoxicity increase,[11],-2.48% [at 6.97 µM]
same,"activity change, negative = cytotoxic",[12],-9.49% [at 6.97 µM]
same,"activity change, negative = cytotoxicity",[13],-3.65% [at 6.97 µM]
same,"activity change, negative = cytotoxicity",[14],-4.42% [at 6.97 µM]
same,activity change,[15],"-2.03% [at 6.97 µM, active compounds read high]"
same,"activity change, negative = cytotoxicity",[16],-16.4% [at 6.97 µM]
same,cytotoxicity increase,[17],-7.78% [at 6.97 µM]
same,"activity change, negative = cytotoxicity",[18],-11.6% [at 8.39 µM]
same,"viability change, negative = cytotoxic",[19],0.0065% [at 8.39 µM]
Cc1ccc2sc3cccc(C)c3c2c1,max response,[1],12.7%
same,Potency,[2],inactive
same,Potency,[3],inactive
same,Potency,[4],inactive
same,Potency,[5],inactive
same,Potency,[6],inactive
same,Potency,[7],inactive
same,Potency,[8],inactive
same,Potency,[9],inactive
same,Potency,[10],inactive
same,Potency,[11],inactive
same,Potency,[12],inactive
same,Potency,[13],inactive
same,Potency,[14],inactive
same,Potency,[15],inactive
same,Potency,[16],inactive
same,Potency,[17],inactive
same,Potency,[18],inactive
same,Potency,[19],inactive
same,Potency,[20],8.63 µM (active)
c1ccc(-c2nc3ccccc3[nH]2)cc1,Potency,[1],21.9 µM (active)
same,Potency,[2],inactive
same,Potency,[3],inactive
same,Potency,[4],inactive
same,Potency,[5],inactive
same,Potency,[6],inactive
same,Potency,[7],inactive
same,Potency,[8],inactive
same,Potency,[9],inactive
same,Potency,[10],inactive
same,Potency,[11],inactive
same,Potency,[12],inactive
same,Potency,[13],21.9 µM (active)
same,Potency,[14],21.9 µM (active)
same,Potency,[15],inactive
same,Potency,[16],inactive
same,Potency,[17],inactive
same,Potency,[18],inactive
same,Potency,[19],inactive
Clc1ccc2c(Cl)ccnc2c1,max response,[1],-6.98%
same,Potency,[2],inactive
same,Potency,[3],inactive
same,Potency,[4],inactive
same,Potency,[5],inactive
same,Potency,[6],inactive
same,Potency,[7],inactive
same,Potency,[8],inactive
same,Potency,[9],inactive
same,Potency,[10],inactive
same,Potency,[11],inactive
same,Potency,[12],inactive
same,Potency,[13],inactive
same,Potency,[14],inactive
same,Potency,[15],inactive
same,Potency,[16],inactive
same,Potency,[17],inactive
same,Potency,[18],inactive
same,Potency,[19],inactive
same,Potency,[20],inactive
CCN(CCC#N)c1ccc(N=Nc2ccc([N+](=O)[O-])cc2)cc1,max response,[1],0.454%
same,Potency,[2],inactive
same,Potency,[3],inactive
same,Potency,[4],inactive
same,Potency,[5],inactive
same,Potency,[6],inactive
same,Potency,[7],inactive
same,Potency,[8],inactive
same,Potency,[9],inactive
same,Potency,[10],inactive
same,Potency,[11],inactive
same,Potency,[12],inactive
same,Potency,[13],inactive
same,Potency,[14],inactive
same,Potency,[15],inactive
same,Potency,[16],inactive
same,Potency,[17],inactive
same,Potency,[18],inactive
same,Potency,[19],inactive
same,Potency,[20],inactive
CN(C[C@@H](CC[N+]12CCC(C3CCCCC3)(CC1)CC2)c1ccc(Cl)c(Cl)c1)C(=O)c1cc(C(F)(F)F)cc(C(F)(F)F)c1,Potency,[1],2.19 µM (active)
same,Potency,[2],24.5 µM (active)
same,Potency,[3],24.5 µM (active)
same,Potency,[4],24.5 µM (active)
same,Potency,[5],24.5 µM (active)
same,Potency,[6],24.5 µM (active)
same,Potency,[7],inactive
same,Potency,[8],34.7 µM (active)
same,Potency,[9],inactive
same,Potency,[10],24.5 µM (active)
same,Potency,[11],43.6 µM (active)
same,Potency,[12],21.9 µM (active)
same,Potency,[13],3.09 µM (active)
same,Potency,[14],3.47 µM (active)
same,Potency,[15],24.5 µM (active)
same,Potency,[17],38.9 µM (active)
same,Potency,[18],54.5 µM (active)
same,Potency,[20],68.6 µM (active)
